Over roughly 1,400 sequences, “thermal melting temperature (Tm) of peptide-HLA complex” has its median near 60; the lowest 2% begin near 45. The sample as a whole holds a higher share of the lowest values than the screen did.
molecular target: HLA-B*07:02; assay: thermal melting temperature (Tm) of peptide-HLA complex; higher = more thermostable pHLA complex; conditions: C1R-B*07:02
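Note: lysates heated 10 min at 37–73 °C, complexes pulled down with pan-HLA I antibody, peptide signal by DIA-MS relative to 37 °C, Tm where half the complex is unfolded.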

Row | Sequence | thermal melting temperature [°C]
1 | LPQLPLAAL | 59
2 | SPDLVRVQL | 60.7
3 | APRPDRLVNRL | 57.3
4 | KVRGISEVL | 60.5
5 | LPSWGRAEL | 62.8
6 | LPWASTHSL | 58.1
7 | GPDEAKIKALL | 60
8 | KPYQGNPTF | 57.5
9 | RPGWLTVSL | 59.2
10 | GPMNLRAAF | 62.1
11 | TPRSPPLGL | 62.3
12 | HPAGPRTVF | 59.1
13 | APRTVALTAL | 62.9
14 | APFEPLASGIL | 60.7
15 | KPQTKLLIL | 60.8
16 | AANPNRFITL | 61.1
17 | RPAVIGDVL | 59.3
18 | QPIPFPKEAL | 60.7
19 | QPHLVNIQF | 41.6

Row | Sequence | thermal melting temperature [°C]
20 | LPQPVPLSV | 62.6
21 | APGPPGRSML | 60
22 | SPTLPAARSSL | 56.9
23 | IPRPDGIEW | 58.4
24 | RPSLLPLH | 61.5
25 | VPNQKRLTLL | 62.4
26 | FDPALLEF | 42.6
27 | TPINKPPVL | 56
28 | AALPFVRQAGL | 42.3
29 | YPTISLHAL | 59.8
30 | RPHAFQVIL | 60.2
31 | QPIDNVSRNLL | 59.3
32 | HPRKGFPGSL | 45
33 | LPRPWSVPPL | 60
34 | MPSASRVILL | 62.7
35 | IVDSARSIL | 57.8
36 | RPAAGFVAGL | 57
37 | KPWLRALQL | 59.7
38 | MPFPNIRSAEL | 58.2

Row | Sequence | thermal melting temperature [°C]
39 | IPFSNPRVL | 61.4
40 | APKPGGLSL | 61.7
41 | SPRPALPALLV | 59.4
42 | TPRVPDNSL | 60.7
43 | APRQVLDLEDL | 60.9
44 | QPRNLLLAL | 61.2
45 | LPSGDRVAVSV | 61
46 | LPSKEHVDVI | 44.8
47 | KPYPIAEVEQL | 42.7
48 | HPAAFPLPV | 57.7
49 | NPKNPGLWL | 61
50 | TPNDRFILL | 60.4
51 | LPRKPSVPW | 59.5
52 | KMLTFLML | 61.7
53 | YPPNPWREI | 59.3
54 | VPKPPSIEEF | 62.3
55 | LPHAVSSLL | 62.4
56 | RPAQVSQPF | 60.2

— the supplement of paper PMC7726561
